In the library only some 1.8% were active in any assay of this set; here they are far more common.
ALOX12 inh: inhibitors of human 12S-lipoxygenase ALOX12; 580,000 compounds, 1.1% hits; purified 12hLO, xylenol orange hydroperoxide absorbance; P18054; Potency, µM (titrated, usually from 108 µM), usual class: inhibitors
Target sequence (P18054 whole entry, looked up): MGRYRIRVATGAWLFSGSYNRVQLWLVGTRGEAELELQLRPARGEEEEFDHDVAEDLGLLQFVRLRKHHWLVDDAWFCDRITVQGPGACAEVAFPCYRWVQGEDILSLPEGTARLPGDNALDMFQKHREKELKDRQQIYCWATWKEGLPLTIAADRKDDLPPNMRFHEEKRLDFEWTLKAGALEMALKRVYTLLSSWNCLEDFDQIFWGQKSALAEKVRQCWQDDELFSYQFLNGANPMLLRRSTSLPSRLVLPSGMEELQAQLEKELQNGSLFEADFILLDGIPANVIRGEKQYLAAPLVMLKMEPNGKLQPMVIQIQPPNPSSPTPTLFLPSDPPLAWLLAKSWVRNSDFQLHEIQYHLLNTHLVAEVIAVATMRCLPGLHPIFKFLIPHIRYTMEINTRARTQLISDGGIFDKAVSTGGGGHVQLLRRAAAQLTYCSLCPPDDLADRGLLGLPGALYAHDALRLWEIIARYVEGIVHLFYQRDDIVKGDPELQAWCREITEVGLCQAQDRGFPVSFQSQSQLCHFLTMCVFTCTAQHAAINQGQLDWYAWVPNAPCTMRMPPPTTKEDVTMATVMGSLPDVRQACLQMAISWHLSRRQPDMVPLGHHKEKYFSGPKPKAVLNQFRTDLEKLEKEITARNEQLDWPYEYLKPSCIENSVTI
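Hydroperoxide product was detected by ferrous iron/xylenol orange as the 573 to 405 nm absorbance ratio. Arachidonic acid at 40 uM (final) was turned over for 30 min at room temperature by 150 nM human 12hLO, pH 7.0 Hepes buffer, after 15 min compound preincubation.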
AT treatment: potential ataxia-telangiectasia treatment; 320,000 compounds, 0.19% hits; Potency, µM (series often up to 57.5 µM), usual class: activators; F2112 A-T fibroblasts, KAP-1 phosphorylation AlphaLISA; neocarzinostatin DNA damage 30 min before lysis; AID 485349; further: nearly all actives have a fitted effect of over 45% in size
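ATM-like activity read as KAP-1 phosphorylation via AlphaLISA donor/acceptor antibody pairs after lysis and 6 hr at 25C. Cells were ATM-null patient fibroblasts (F2112, hTERT), dosed 60 min, then exposed to the DSB inducer NCS for 30 min.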
hERG WT inh: KCNH2 (human, wildtype) channel inhibition; Q12809; U2OS, BacMam KCNH2, thallium flux FluxOr; stronger effect = lower value; activity change, % at 1.84 µM; 340,000 compounds, 0.37% hits; AID 720551;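 active means maximum activity change below -70%; inconclusive means maximum activity change between -70% and -50%; inactive means maximum activity change above -50%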
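U2OS cells transduced with wild-type KCNH2 virus are loaded with FluxOr dye for 45 min, and thallium flux is measured in kinetic reads before and after stimulation buffer. Rate constants are normalized to DMSO controls.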
KCNH2 3.1 inh: blocks the human KCNH2 3.1 channel isoform | U2OS KCNH2 3.1, thallium flux FluxOr; stronger effect = lower value | activity change, % (tested at about 1.8 µM) | 340,000 compounds, 0.95% hits | AID 720553;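 active means maximum activity change below -70%; inconclusive means maximum activity change from -70% to -50%; inactive means maximum activity change above -50%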;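 further: thallium influx rate constant from kinetic fluorescence after stimulation buffer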
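Normalized rate constant (relative to positive and negative DMSO controls) derived from a 2 min kinetic fluorescence read after stimulation; U2OS cells expressing the 3.1 isoform via virus at 1.77 x 10^8 /mL.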
Hits are given with their value; i = inactive; ? = inconclusive; nt = no result shown; [ ] = remark or other dose. Unless noted, the call rests on the fitted dose curve; in most records, active means well fitted curve in the direction sought with a large enough effect; inconclusive means small, poorly fitted or top-dose-only effect, or another doubt; inactive means no such curve, though single readings can be large; an effect the other way counts as inactive or inconclusive.

SMILES | ALOX12 inh | AT treatment | hERG WT inh | KCNH2 3.1 inh
Cc1cccc(-n2c(SCC(=O)Nc3ccc4c(c3)OCO4)nnc2-c2ccoc2C)c1 | i | i | -90.0 | -70.6
Cc1nn(CC(=O)NCCCN2CCC(Cc3ccccc3)CC2)c(=O)c2cc(-c3ccccc3)nn12 | i | i | -86.6 | -103.0
CC(/C=C1\SC(=S)N(c2ccc(C(=O)O)cc2)C1=O)=C\c1ccccc1 | 35µM | i | i | i
CC(CNC(=O)NCc1ccco1)N1CCOCC1 (centres undefined) | i | nt | nt | nt
CC(C)CCn1cnc2c(cnn2-c2ccc(F)cc2)c1=O | i | i | -181.2 | -136.7
O=C(N1CCCC1)N1CCn2c(nnc2-c2cncc(Br)c2)C1 | i[6.33 µM] | nt | nt | nt
Cc1nc2sc3c(c2c2nc(C(=O)NCc4ccncc4)nn12)CC(C)(C)OC3 | i | nt | nt | nt
CC(=O)C1=C(C)N(Cc2ccc(F)cc2)C(=S)NC1c1ccc(Br)cc1 (centres undefined) | 35.5µM | nt | nt | nt
O=C(Nc1ccccc1C(=O)NCc1cccnc1)c1cccnc1 | i | nt | nt | nt
COc1ccccc1Cc1c(C(C)(C)C)nc2c3ccccc3ccn12 | 28µM | nt | nt | nt
COC(=O)c1ccc2c(c1)nc1n2[C@@H](CNC(=O)c2ccc(Cl)cc2)COC1 | i | nt | nt | nt
Cc1cc(OCC(O)CN2CCN(c3cccc(Cl)c3)CC2)ccc1Cl (centres undefined) | 39.8µM | nt | nt | nt
COc1ccc(C(=O)/C=C2\Sc3ccccc3N2C)cc1 | i | i | i | i
CCc1noc(-c2ccn3c(CNC(=O)c4ccoc4)nnc3c2)n1 | i | nt | nt | nt
COCCNc1ncnc2c1cnn2-c1ccc(Cl)cc1 | 14.1µM | nt | i | i
COc1ccc(N2CC(C(=O)O)CC2=O)cc1OC (centres undefined) | i | nt | nt | nt
COc1cc(OC)cc(C(=O)Nc2ccc3oc(-c4ccc(OC)c(Cl)c4)nc3c2)c1 | i | nt | nt | nt
Cc1ccc(CN(CC(O)COc2cccc3[nH]cc(C)c23)C(C)(C)C)cc1 (centres undefined) | ? | i | i | -74
Cc1ccc(/C=C/C(=O)c2ccc(C)o2)o1 | i | nt | nt | nt
Cc1cccc2[nH]cc(C(=O)/C(C#N)=C\c3ccc(C#N)cc3)c12 | i | nt | nt | nt
C[N+](C)(C)CCN(Cc1ccc(Cl)cc1)c1ccccn1 | 16µM | i | i | i
OCc1cccc(Nc2ncnc3ccsc23)c1 | i | nt | nt | nt
CC(/C=C1\SC(=S)N(NS(=O)(=O)c2ccc(C)cc2)C1=O)=C\c1ccccc1 | 16µM | i | i | i
CCOc1ccc(C2C(C(=O)c3ccc(C)o3)=C(O)C(=O)N2c2cc(C)on2)cc1OC (centres undefined) | 25µM | i | i | i
C/C=C/C(=O)Nc1cccc(C2=NOC3(C2)C[C@@H](C(N)=O)N(C(=O)c2cc([N+](=O)[O-])cc([N+](=O)[O-])c2C)C3)c1 (some centres undefined) | ? | i | i | -84
SMILES | ALOX12 inh | AT treatment | hERG WT inh | KCNH2 3.1 inh
Cc1ccccc1CNC(=O)C1CCN(C(=O)c2ncn3c2COC(c2ccccc2)C3)CC1 (centres undefined) | i | nt | nt | nt
CC(/C=C1\SC(=S)N(NS(=O)(=O)c2ccccc2)C1=O)=C\c1ccccc1 | ? | i | i | i
COc1cccc(C(=O)NCCCNC(=O)c2cccc(OC)c2)c1 | i | i | i | i
COc1ccc(N2CCN(C(=O)c3ccc(CNS(=O)(=O)c4ccc(C)cc4)cc3)CC2)cc1 | i | i | i | i
COc1ccc2[nH]c(C(=O)NCCC(=O)Nc3ccc4c(c3)OCCO4)cc2c1OC | i | nt | nt | nt
COc1ccc2nc(-c3ccco3)c(-c3ccco3)nc2c1 | 18µM | i | i | i
COc1cc(C)c(CN2CCN(CC(=O)Nc3ccccc3C(=O)NC3CC3)CC2)cc1OC | i | i | -83 | -107
O=C(c1ccccc1)N1CCc2[nH]nc(-c3ccccc3)c2C1 | i | i | i | -94
COc1cc(/C=N/NC(=O)c2ccc(Cl)c(S(N)(=O)=O)c2)ccc1OCC(N)=O | i | i | -142 | i
S=C(NCCc1ccccc1)Nc1ccccn1 | 22µM | i | i | i
O=C(NCc1ccco1)c1cccnc1-c1nc2ccccc2s1 | ? | i | i | i
COc1cccc(C(=O)NCCCN2CCN(CCCNC(=O)c3cccc(OC)c3)CC2)c1 | i | i | ? | -76.0
FC(F)(F)c1cccc(N/N=C/c2ccc(Br)cc2)c1 | 0.79µM | nt | nt | nt
COc1ccc(/C=N/n2c(-c3ccc(C)cc3)n[nH]c2=S)cc1OC | 10µM | i | i | i
Cc1nn(C)cc1S(=O)(=O)Nc1ccn(Cc2c(Cl)cccc2Cl)n1 | i | nt | nt | nt
Cc1ccc(NC(=S)N(C)N)cc1Cl | ? | i | i | i
CCOC(=O)c1cc2c(C)n(-c3ccc(OCC)cc3)c(C)c2ccc1=O | 40µM | i | i | i
O=C(Nc1ccccc1NC(=O)c1ccccc1F)c1ccccc1F | i | i | -89.2 | i
COc1ccc(Nc2nc(N)nc(CSC(=S)N3CCOCC3)n2)cc1 | i | i | i | i
CCCCCOc1ccc(C(N)C(=O)OCC)cc1 (centres undefined) | 20µM | nt | nt | nt
Cc1ccc(-n2c(-c3ccccc3)cc(C=Nc3ccc(C)c(C)c3)c2-c2ccccc2)cc1 | 20µM | nt | nt | nt
O=C1NCN(c2ccccc2)C12CCN(CCCC(c1ccc(F)cc1)c1ccc(F)cc1)CC2 | ? | i | -194 | i
CCOc1ccc(CNC(=O)CN2C(=O)C(C)=C(c3ccc(C)c(C)c3)S2(=O)=O)cc1OC | i | nt | nt | nt

Screening results: PubChem, National Center for Advancing Translational Sciences (NCATS)
